Laboratory results published in PubChem BioAssay AID504452 (The Scripps Research Institute Molecular Screening Center, 2011).
The source made the active and inactive calls. No stated cut-off is given here; in the data, active means activation above about 85%; inactive means the rest.

biological target: Peroxisome proliferator-activated receptor gamma (Homo sapiens) (UniProt P37231); experiment: partial agonism at human PPARgamma receptor – cell-based, luciferase reporter, luminescence, primary screen (AID 504452); details: cell-based PPARg luciferase reporter, at 5 µM, stronger effect = higher value; activation (% of full agonist control): measured here: relative to full agonist control;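 further: Cos-1 cells carrying PPARgamma and a response element luciferase reporter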
Sequence (P37231 whole entry, looked up): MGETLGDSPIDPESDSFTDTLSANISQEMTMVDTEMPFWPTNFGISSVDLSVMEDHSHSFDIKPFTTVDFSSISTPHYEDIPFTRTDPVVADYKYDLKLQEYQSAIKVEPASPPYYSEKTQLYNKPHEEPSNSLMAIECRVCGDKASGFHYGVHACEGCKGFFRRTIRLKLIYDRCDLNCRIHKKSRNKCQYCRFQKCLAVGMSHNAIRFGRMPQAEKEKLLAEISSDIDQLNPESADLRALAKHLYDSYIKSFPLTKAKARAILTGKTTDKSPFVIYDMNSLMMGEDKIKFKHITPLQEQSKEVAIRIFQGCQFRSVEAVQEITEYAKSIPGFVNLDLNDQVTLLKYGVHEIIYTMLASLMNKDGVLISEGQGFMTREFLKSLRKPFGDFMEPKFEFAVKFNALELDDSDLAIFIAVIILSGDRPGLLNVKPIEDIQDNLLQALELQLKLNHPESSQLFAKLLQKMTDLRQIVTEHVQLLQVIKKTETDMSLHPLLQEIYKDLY

Compound | activation (% of full agonist control) | activation (% of partial agonist control)
NC(=O)C1CCCN(Cc2c(C(=O)N3CCc4ccccc4C3)nc3ccc(Cl)cn23)C1 (stereo not drawn) | 30.2% | 66.9% (inactive)
CN1CCN(S(=O)(=O)c2ccc(Sc3nc4ccccc4[nH]3)c3nsnc23)CC1 | 43.8% | 96.9% (active)
CC(=O)c1cccc(NC(=O)CSc2nc(=O)n(CCN3CCOCC3)c3c2CCCC3)c1 | 36.2% | 80.2% (inactive)
O=C(CN1C(=O)/C(=C/c2ccccc2F)Sc2ccccc21)NCC1CCCO1 (stereo not drawn) | 35% | 77.5% (inactive)
Cc1cccc(N2CCN(C(=O)c3cccc(N4C(=O)C5CC=CC(C)C5C4=O)c3)CC2)c1C (stereo not drawn) | 16.4% | 36.3% (inactive)
O=C(NC(Cc1ccccc1)C(=O)O)/C(=C/c1ccc([N+](=O)[O-])cc1)NC(=O)c1ccco1 (stereo not drawn) | 35.3% | 78.1% (inactive)
COc1ccc2c(c1)c(=O)c(C(=O)c1ccc(F)cc1)cn2CC(=O)Nc1ccc(F)cc1 | 48.8% | 108% (active)
CCn1cnc2c1c(=O)n(Cc1cccc([N+](=O)[O-])c1)c(=O)n2Cc1ccccc1 | 64.1% | 142% (active)
CC(Oc1ccc2c(c1)oc(=O)c1ccccc12)C(=O)NC(Cc1c[nH]c2ccc(O)cc12)C(=O)O (stereo not drawn) | 49.2% | 109% (active)
CCOc1cccc(C2C(C(=O)c3ccco3)=C(O)C(=O)N2c2nnc(C)s2)c1 (stereo not drawn) | 31.8% | 70.4% (inactive)
Cc1ccc(OCC(=O)Nc2ccc(N3CCN(C(=O)c4ccco4)CC3)cc2)cc1 | 31.4% | 69.5% (inactive)
Cc1c(-n2cc(C(=O)c3cc(F)ccc3O)cc(C#N)c2=O)c(=O)n(-c2ccccc2)n1C | 43.7% | 96.7% (active)
COc1cccc(CN2CCN(Cc3ccc4c(NC(C)=O)cccc4n3)CC2CCO)c1 (stereo not drawn) | 36.5% | 80.7% (inactive)
CCOc1ccc(CN2CCN(Cc3cccc4nonc34)CC2CCO)cc1 (stereo not drawn) | 44.9% | 99.4% (active)
O=C1C(=O)N(Cc2cccnc2)C(c2cccc(F)c2)/C1=C(/O)c1ccc2c(c1)OCO2 (stereo not drawn) | 35.2% | 77.9% (inactive)
CCc1ccc(N2CC(C(=O)OCC(=O)Nc3ccc(C(C)=O)cc3)CC2=O)cc1 (stereo not drawn) | 31% | 68.6% (inactive)
CC1Cc2cc(/C(O)=C3/C(=O)C(=O)N(CCN4CCOCC4)C3c3ccc(N(C)C)cc3)ccc2O1 (stereo not drawn) | 29.1% | 64.3% (inactive)
CCOc1ccc(C2c3[nH]c4ccccc4c3CCN2Cc2cccn2-c2ncccn2)cc1 (stereo not drawn) | 39.5% | 87.5% (active)
Cc1ccc2nc(N3C(=O)C(O)=C(C(=O)c4ccco4)C3c3ccc(O)cc3)sc2c1 (stereo not drawn) | 40.9% | 90.5% (active)
O=C(c1ccccc1)c1ccc(NCCCn2ccnc2)c([N+](=O)[O-])c1 | 26.9% | 59.6% (inactive)

Compound | activation (% of full agonist control) | activation (% of partial agonist control)
O=C1C(=O)N(CCCn2ccnc2)C(c2ccc(Cl)cc2)/C1=C(\O)c1ccc2c(c1)OCCO2 (stereo not drawn) | 41.5% | 91.9% (active)
O=C(Nc1cc(Cl)ccc1O)c1cc2n(n1)C(C(F)(F)F)CC(c1ccc3c(c1)OCO3)N2 (stereo not drawn) | 35% | 77.5% (inactive)
COc1ccc(N2C(=O)C(=O)/C(=C(/O)c3ccc(C)cc3)C2c2cccnc2)cc1 (stereo not drawn) | 28.8% | 63.8% (inactive)
CN(C)c1ccc(C(CNS(=O)(=O)c2cccc([N+](=O)[O-])c2)N2CCOCC2)cc1 (stereo not drawn) | 31.9% | 70.6% (inactive)
CC(Oc1cccc(Cl)c1)C(=O)Nc1cc(S(=O)(=O)N2CCOCC2)ccc1N1CCCC1 (stereo not drawn) | 35.3% | 78.1% (inactive)
O=C(c1cccc(N2C(=O)C3C4C=CC(C4)C3C2=O)c1)N1CCN(c2ccccc2Cl)CC1 (stereo not drawn) | 41.1% | 91% (active)
C=CCSc1nnc(N2C(=O)C(O)=C(C(=O)c3ccco3)C2c2ccc(F)cc2)s1 (stereo not drawn) | 30.5% | 67.6% (inactive)
O=C(CSc1nnc(Cc2cc(=O)[nH]c(=O)[nH]2)n1-c1ccc(Cl)cc1)N1CCc2ccccc21 | 46.6% | 103% (active)
COCCn1cnc2c1c(=O)n(Cc1cc(C(C)=O)ccc1OC)c(=O)n2Cc1ccccc1 | 39.8% | 88.2% (active)
COc1ccccc1N1C(=O)C2C(c3ccccc3F)NN(C(=O)c3ccc(C)cc3)C2C1=O (stereo not drawn) | 26.8% | 59.4% (inactive)
COc1ccccc1-n1cc(C(=O)c2cc(Cl)ccc2O)cc(C#N)c1=O | 44.9% | 99.4% (active)
Cc1ccc2cc(CN(Cc3ccccc3)Cc3nnnn3C3CCCC3)c(=O)[nH]c2c1 | 39.2% | 86.8% (active)
O=C(CN(c1ccc(F)cc1)S(=O)(=O)c1ccccc1)NC1CC2CCC1C2 (stereo not drawn) | 24.2% | 53.5% (inactive)
CCOc1cc(C2C(C(=O)OC)=CN(Cc3ccc(Cl)cc3)C=C2C(=O)OC)ccc1O | 37.6% | 83.2% (inactive)
Cc1ccc2nc(N3C(=O)C(O)=C(C(=O)c4ccc(C)o4)C3c3ccc(O)cc3)sc2c1 (stereo not drawn) | 37% | 81.9% (inactive)
Cc1nc2ncccn2c1-c1csc(Nc2cccc(C(=O)O)c2)n1 | 33.5% | 74.2% (inactive)
O=c1c(S(=O)(=O)c2ccc(Cl)cc2)cn(Cc2ccccc2)c2ccc(F)cc12 | 38% | 84.1% (inactive)
O=C(CCn1c(=O)c2sccc2n(CC(=O)OCc2ccccc2)c1=O)NCc1ccccc1 | 31.1% | 68.8% (inactive)
Cc1cc(N2C(=O)C(O)=C(C(=O)c3ccc(C)o3)C2c2cccc(Oc3ccccc3)c2)no1 (stereo not drawn) | 34.1% | 75.5% (inactive)
